The text below walks through data of PubChem BioAssay (NCATS).

Several values for one entry are separate records, joined by “and”; a condition that tells them apart may be missing. Equal entries are not always repeated. Records with an inconclusive call do not appear. Activity calls are given as the source filed them. Unless noted, calls follow the shape of the full dose curve.

In test [1] the target is Androgen receptor (Homo sapiens) (UniProt P10275). In words: qHTS assay for small molecule antagonists of androgen receptor signaling (AID 588516; active = well fitted curve in the direction sought with a large enough effect in the signal ratio, with a control signal flat, not every such curve was filed as active; the % refers to the signal ratio; also: % is scaled to controls: 0 for no effect and ±100 for the full control effect). The method in brief:
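AR-UAS-bla-GripTite HEK 293 cells (2000/well, 5 h at 37 C) received compound titrations, then R1881 at 10 nM final; after 16 h at 37 C, CCF4 dye 2 h RT, beta-lactamase fluorescence read; IC50 from Hill fits.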

Test [2] addresses Glucocorticoid receptor (Homo sapiens) (UniProt P04150). In words: qHTS assay for small molecule agonists of glucocorticoid receptor signaling (AID 588532; active = well fitted curve in the direction sought with a large enough effect in the signal ratio, with a control signal flat; the % refers to the signal ratio;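 also: 100% = dexamethasone at 0.1 µM and 0% = DMSO only wells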). The conditions noted are these: HeLa MMTV-bla, beta-lactamase ratio, agonist, 18 h; stronger effect = higher value; percent of dexamethasone control, DMSO zero. The method in brief: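 Titration series, up to 92 uM, applied to GRE-bla HeLa cells for 18 h at 37 C. Detection by CCF4 FRET substrate after 2 h at RT.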

The target is the same in test [3]. In words: qHTS assay for small molecule antagonists of glucocorticoid receptor signaling (AID 588533; active = well fitted inhibition curve with a large enough effect in the signal ratio, with a control signal flat, not every such curve was filed as active; the % refers to the signal ratio;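 also: cells stimulated with 2 nM dexamethasone as agonist; % is scaled to controls: 0 for no effect and ±100 for the full control effect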). The method in brief:
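Antagonist-mode qHTS: compound titrations added to GRE-bla HeLa cells, then dexamethasone 2 nM final; 18 h, 37 C. CCF4 FRET fluorescence normalized to dexamethasone and DMSO; IC50 from Hill fit.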
(In general: qHTS replaces the single test concentration by a dilution series.)

Test [4] addresses Peroxisome proliferator-activated receptor gamma (Homo sapiens) (UniProt P37231). In words: qHTS assay for small molecule agonists of peroxisome proliferator-activated receptor gamma signaling (AID 588536; active = well fitted curve in the direction sought with a large enough effect in the signal ratio, with a control signal flat, not every such curve was filed as active; the % refers to the signal ratio;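 also: 0% = DMSO basal wells and 100% = rosiglitazone at 2 µM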). In short, it runs like this:
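Beta-lactamase reporter read-out: CCF4 fluorescence (ex 405, em 460/530 nm) after 2 h at RT. HEK293 GeneBLAzer cells were treated for 16 h at 37 C. Hill fits gave EC50 and efficacy versus 2 uM rosiglitazone (100%) and DMSO (0%).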

Test [5] is described as follows: qHTS assay for small molecule agonists of retinoid X receptor alpha signaling (AID 588544).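 As to activation: 0% = DMSO basal wells and 100% = reference agonist.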 The conditions noted are these: HEK293T RXRa-UAS-bla, beta-lactamase reporter, 18 h; 530 nm emission.
Test [6] concerns the target Retinoic acid receptor RXR-alpha (Homo sapiens) (UniProt P19793). The description is as above.
The nature of test [7]: qHTS assay for small molecule antagonists of retinoid X receptor alpha signaling (AID 588546; active = well fitted inhibition curve with a large enough effect in the signal ratio, with a control signal flat, not every such curve was filed as active; the % refers to the signal ratio;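 also: cells stimulated with 9-cis-retinoic acid as agonist; % is scaled to controls: 0 for no effect and ±100 for the full control effect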). The conditions noted are these: HEK293T RXRa-UAS-bla, beta-lactamase ratio, antagonist mode; measured here: W530 green channel, cytotoxicity proxy. In short, it runs like this: (§1)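 Beta-lactamase reporter inhibition, read as CCF4 fluorescence ratio (ex 405, em 460/530 nm) after 2 h at RT. HEK293T UAS-bla cells, 2500/well, were stimulated with 9-cis-RA at 500 or 100 nM final alongside test compound for 18 h at 37 C.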

Test [8] deals with Retinoic acid receptor RXR-alpha (Homo sapiens) (UniProt P19793). Described as above. The conditions noted are these: HEK293T RXRa-UAS-bla, beta-lactamase ratio, antagonist mode. In short, it runs like this:
as §1

The target of test [9] is Thyroid hormone receptor beta (Homo sapiens) (UniProt P10828). The test can be described thus: qHTS assay for small molecule antagonists of thyroid hormone receptor beta signaling (AID 588547; active = well fitted inhibition curve with a large enough effect in the signal ratio, with a control signal flat, not every such curve was filed as active; the % refers to the signal ratio;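 also: cells stimulated with 0.4 nM T3 agonist during compound exposure; series mostly up to about 77 µM; % is scaled to controls: 0 for no effect and ±100 for the full control effect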). The conditions noted are these: TR-UAS-bla HEK293, beta-lactamase ratio, antagonist mode, 18 h. The method in brief:
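TR-UAS-bla GripTite HEK293 cells in 2% charcoal/dextran FBS medium were preincubated 4 h at 37 C, given compound (0.59 nM to 92 uM) plus 0.4 nM T3 (final) for 18 h, then CCF4 for 2 h at RT; Hill fit gave IC50.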

The target of test [10] is Voltage-gated inwardly rectifying potassium channel KCNH2 (Homo sapiens) (UniProt Q12809). In words: qHTS Assay for Small Molecule Inhibitors of the Human hERG Channel Activity (AID 588834; active = well fitted inhibition curve with a large enough effect;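 also: lower thallium flux fluorescence means stronger hERG block; nearly all actives have a fitted effect of over 50% in size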; also: potency is read from the fitted curve at half-maximal effect). In short, it runs like this:
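In hERG-transduced U2OS cells, dye-loaded for 1 hr at room temperature in dark, test compounds incubated 10 min at 37 °C before thallium stimulation. AC50 values derived by Hill modelling of concentration-response.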

Test [11] can be described thus: qHTS assay for small molecule activators of the p53 signaling pathway (AID 651743; active = well fitted activation curve with a large enough effect in the signal ratio, not every such curve was filed as active; the % refers to the signal ratio; also: series mostly up to about 92 µM; % of control where 0% means no effect). The conditions noted are these: HCT-116 p53RE-bla, beta-lactamase FRET ratio, 16 h; stronger effect = higher value. The method in brief: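 Here HCT-116 cells with an integrated p53-responsive beta-lactamase gene were incubated with compounds (16 hours, 37 C) after a 5-hour plating period; beta-lactamase activity was detected as fluorescence intensity via B/G FRET substrate.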

Test [12] deals with Bile acid receptor (Homo sapiens) (UniProt Q96RI1). In words: qHTS assay for small molecule antagonists of farnesoid X receptor signaling (AID 588526). Also: % is scaled to controls: 0 for no effect and ±100 for the full control effect. The method in brief:
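Concentration-response titrations were fitted to the Hill equation for half-maximal inhibition and maximal response, with data normalised to 50 uM chenodeoxycholic acid and DMSO control wells. Cells: FXR-UAS-bla HEK293T, dialyzed FBS.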

Test [13] is described as follows: qHTS assay for small molecule antagonists of peroxisome proliferator-activated receptor delta signaling (AID 588535; active = well fitted inhibition curve with a large enough effect in the signal ratio, with a control signal flat, not every such curve was filed as active; the % refers to the signal ratio;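 as to max response: cells co-treated with a PPAR-delta agonist as stimulator during compound exposure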). The conditions noted are these: HEK293T PPARd-UAS-bla, beta-lactamase FRET ratio, 18 h; 460 nm channel. In short, it runs like this:
(§2)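 Compounds tested in titration on PPAR-delta-UAS-bla HEK293T cells grown in charcoal/dextran-stripped serum (2%); beta-lactamase activity read via CCF4 emission at 460 and 530 nm.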

Test [14] has as its target Peroxisome proliferator-activated receptor delta (Homo sapiens) (UniProt Q03181). Described as above. In short, it runs like this:
as §2

The target in test [15] is Vitamin D3 receptor (Homo sapiens) (UniProt P11473). In words: qHTS assay for small molecule antagonists of vitamin D receptor signaling (AID 588541). In short, it runs like this: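 VDR-UAS-bla HEK293T cells (2000/well, 2% charcoal-stripped FBS) were treated with titrated compounds plus 1-alpha,25-dihydroxyvitamin D3 (50 nM or 3 nM final) for 16 h at 37 C. CCF4 beta-lactamase fluorescence was read; Hill fits gave IC50.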

Test [16] has the same target. The test can be described thus: qHTS assay for small molecule agonists of vitamin D receptor signaling (AID 588543).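 Also: 0% = DMSO basal and 100% = reference agonist control.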 The method in brief: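 GeneBLAzer VDR-UAS-bla HEK293T cells in 2% charcoal-stripped FBS medium were dosed with compound titrations for 16 h at 37 °C; CCF4 β-lactamase readout (405 nm ex, 460/530 nm em). EC50 and efficacy from Hill fits, normalized to 50 nM calcitriol (100%) and DMSO (0%).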

Test [17] deals with Thyroid hormone receptor beta (Homo sapiens) (UniProt P10828). In words: qHTS assay for small molecule agonists of thyroid hormone receptor beta signaling (AID 588545). In short, it runs like this: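 In this cell-based screen, titrated compounds act on HEK 293 cells held in medium with 2% charcoal/dextran FBS, NEAA and pyruvate for 18 hrs at 37 C. Responses are expressed relative to T3 (10 nM) as 100% and basal DMSO as 0%.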

Test [18] in a line: qHTS assay for small molecule agonists of the antioxidant response element (ARE) signaling pathway (AID 651741; active = well fitted activation curve with a large enough effect in the signal ratio; the % refers to the signal ratio; also: potency is read from the fitted curve at half-maximal effect; as to activation: % of control where 0% means no effect). The method in brief:
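Beta-lactamase reporter expression driven by the antioxidant response element in HepG2 cells was detected by fluorescence with LiveBLAzer B/G FRET substrate (2 h, room temperature) following 16 h compound treatment at 37 C.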

The nature of test [19]: qHTS assay for small molecule activators of the nuclear factor-kappa B (NF-kB) signaling pathway (AID 651749; active = well fitted activation curve with a large enough effect in the signal ratio; the % refers to the signal ratio; also: series mostly up to about 77 µM; % of control where 0% means no effect). The conditions noted are these: NF-kB-bla ME-180 cells, beta-lactamase FRET ratio, 16 h; stronger effect = higher value. In short, it runs like this:
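Beta-lactamase reporter expression, controlled by NF-kB response elements in ME-180 cells, was quantified fluorometrically via FRET disruption; cells at 2,000/well had been incubated with 23 nL test compound for 16 hr.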

Sequence of Voltage-gated inwardly rectifying potassium channel KCNH2 (Homo sapiens) (Q12809 whole entry, looked up): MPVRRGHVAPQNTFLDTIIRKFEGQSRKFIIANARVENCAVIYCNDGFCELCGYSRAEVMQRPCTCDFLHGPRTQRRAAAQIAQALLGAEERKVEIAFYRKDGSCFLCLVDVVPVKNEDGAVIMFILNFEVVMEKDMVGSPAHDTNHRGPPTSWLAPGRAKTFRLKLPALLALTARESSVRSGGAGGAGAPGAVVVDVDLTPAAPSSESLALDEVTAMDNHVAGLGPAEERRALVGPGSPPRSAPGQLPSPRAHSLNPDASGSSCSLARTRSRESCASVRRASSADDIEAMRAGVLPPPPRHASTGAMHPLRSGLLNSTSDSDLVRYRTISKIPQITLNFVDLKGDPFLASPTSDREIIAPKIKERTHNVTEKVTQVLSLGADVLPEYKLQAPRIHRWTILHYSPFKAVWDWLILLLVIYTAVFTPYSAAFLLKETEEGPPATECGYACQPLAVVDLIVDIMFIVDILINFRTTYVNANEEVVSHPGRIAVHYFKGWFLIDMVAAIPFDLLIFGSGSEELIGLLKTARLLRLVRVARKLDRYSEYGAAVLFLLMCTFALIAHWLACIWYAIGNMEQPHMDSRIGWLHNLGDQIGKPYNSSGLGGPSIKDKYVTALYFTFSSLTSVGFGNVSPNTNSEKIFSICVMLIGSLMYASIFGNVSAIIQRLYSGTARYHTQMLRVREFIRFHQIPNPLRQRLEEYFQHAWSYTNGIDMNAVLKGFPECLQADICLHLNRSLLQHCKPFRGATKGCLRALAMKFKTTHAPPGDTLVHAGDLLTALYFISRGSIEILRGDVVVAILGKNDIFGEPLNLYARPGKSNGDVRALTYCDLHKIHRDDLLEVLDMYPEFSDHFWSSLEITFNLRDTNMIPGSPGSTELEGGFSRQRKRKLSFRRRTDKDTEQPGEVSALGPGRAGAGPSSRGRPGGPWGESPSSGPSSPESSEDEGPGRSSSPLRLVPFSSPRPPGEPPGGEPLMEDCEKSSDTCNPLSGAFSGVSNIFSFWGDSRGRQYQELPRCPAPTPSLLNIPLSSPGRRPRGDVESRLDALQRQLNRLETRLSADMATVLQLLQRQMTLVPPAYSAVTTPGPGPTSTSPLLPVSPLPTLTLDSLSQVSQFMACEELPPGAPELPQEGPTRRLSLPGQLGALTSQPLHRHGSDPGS
Sequence of Vitamin D3 receptor (Homo sapiens) (P11473 whole entry, looked up): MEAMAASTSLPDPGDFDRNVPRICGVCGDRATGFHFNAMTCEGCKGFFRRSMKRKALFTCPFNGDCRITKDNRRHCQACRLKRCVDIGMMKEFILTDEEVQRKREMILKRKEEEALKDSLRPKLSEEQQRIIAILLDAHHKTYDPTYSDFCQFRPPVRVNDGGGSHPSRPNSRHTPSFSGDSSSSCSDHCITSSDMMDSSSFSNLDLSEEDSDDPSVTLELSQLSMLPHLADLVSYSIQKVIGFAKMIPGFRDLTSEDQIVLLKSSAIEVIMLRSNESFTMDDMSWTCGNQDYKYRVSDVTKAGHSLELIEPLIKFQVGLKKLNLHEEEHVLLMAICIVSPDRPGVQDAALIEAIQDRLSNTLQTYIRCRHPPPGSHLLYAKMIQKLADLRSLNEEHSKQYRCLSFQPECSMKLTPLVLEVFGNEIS
Sequence of Peroxisome proliferator-activated receptor gamma (Homo sapiens) (P37231 whole entry, looked up): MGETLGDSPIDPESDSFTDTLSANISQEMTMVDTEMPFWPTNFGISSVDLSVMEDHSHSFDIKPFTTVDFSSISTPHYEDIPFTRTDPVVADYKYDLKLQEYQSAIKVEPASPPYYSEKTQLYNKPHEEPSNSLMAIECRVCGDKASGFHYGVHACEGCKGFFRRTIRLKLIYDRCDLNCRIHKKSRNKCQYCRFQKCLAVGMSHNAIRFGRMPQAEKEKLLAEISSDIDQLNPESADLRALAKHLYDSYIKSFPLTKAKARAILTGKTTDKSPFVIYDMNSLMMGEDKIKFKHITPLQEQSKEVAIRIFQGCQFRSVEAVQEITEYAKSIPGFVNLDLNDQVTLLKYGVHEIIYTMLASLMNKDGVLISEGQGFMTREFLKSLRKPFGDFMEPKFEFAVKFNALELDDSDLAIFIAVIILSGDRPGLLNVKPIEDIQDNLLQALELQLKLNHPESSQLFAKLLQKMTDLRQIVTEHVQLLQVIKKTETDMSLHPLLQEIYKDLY
Sequence of Bile acid receptor (Homo sapiens) (Q96RI1 whole entry, looked up): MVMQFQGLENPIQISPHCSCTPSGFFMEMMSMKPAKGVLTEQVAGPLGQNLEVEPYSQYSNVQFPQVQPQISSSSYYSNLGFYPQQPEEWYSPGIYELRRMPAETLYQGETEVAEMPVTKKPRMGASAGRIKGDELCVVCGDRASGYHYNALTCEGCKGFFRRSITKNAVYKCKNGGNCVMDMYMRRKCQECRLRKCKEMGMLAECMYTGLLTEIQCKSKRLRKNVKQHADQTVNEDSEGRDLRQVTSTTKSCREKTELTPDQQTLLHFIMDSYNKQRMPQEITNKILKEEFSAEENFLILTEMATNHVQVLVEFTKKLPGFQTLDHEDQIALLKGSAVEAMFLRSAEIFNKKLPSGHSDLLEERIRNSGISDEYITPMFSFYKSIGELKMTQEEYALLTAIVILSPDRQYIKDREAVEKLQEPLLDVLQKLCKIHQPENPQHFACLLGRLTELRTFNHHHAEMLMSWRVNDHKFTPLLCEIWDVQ
Sequence of Retinoic acid receptor RXR-alpha (Homo sapiens) (P19793 whole entry, looked up): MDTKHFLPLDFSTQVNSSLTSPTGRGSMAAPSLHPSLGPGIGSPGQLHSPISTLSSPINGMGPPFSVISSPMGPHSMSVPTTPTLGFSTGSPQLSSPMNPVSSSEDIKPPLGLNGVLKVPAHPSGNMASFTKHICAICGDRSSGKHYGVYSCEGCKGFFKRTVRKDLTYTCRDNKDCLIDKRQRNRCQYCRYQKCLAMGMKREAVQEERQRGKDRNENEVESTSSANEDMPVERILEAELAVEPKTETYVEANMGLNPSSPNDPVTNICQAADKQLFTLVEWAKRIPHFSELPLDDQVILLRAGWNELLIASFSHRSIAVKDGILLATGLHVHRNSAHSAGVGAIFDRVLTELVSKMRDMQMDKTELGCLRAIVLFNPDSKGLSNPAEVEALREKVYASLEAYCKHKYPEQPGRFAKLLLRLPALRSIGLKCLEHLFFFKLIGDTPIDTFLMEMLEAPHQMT
Sequence of Thyroid hormone receptor beta (Homo sapiens) (P10828 whole entry, looked up): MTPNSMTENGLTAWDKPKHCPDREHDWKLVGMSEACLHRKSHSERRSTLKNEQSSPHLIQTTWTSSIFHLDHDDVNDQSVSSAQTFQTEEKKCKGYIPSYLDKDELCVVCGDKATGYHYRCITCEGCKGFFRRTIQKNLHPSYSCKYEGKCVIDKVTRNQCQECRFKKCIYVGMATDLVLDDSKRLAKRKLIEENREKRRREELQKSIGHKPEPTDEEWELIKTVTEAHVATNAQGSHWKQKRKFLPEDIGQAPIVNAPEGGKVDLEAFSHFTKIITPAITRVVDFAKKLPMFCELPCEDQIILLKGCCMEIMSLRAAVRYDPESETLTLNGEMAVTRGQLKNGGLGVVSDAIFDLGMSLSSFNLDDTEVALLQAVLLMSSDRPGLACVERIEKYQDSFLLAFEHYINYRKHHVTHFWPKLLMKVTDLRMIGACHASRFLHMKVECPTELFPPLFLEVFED
Sequence of Peroxisome proliferator-activated receptor delta (Homo sapiens) (Q03181 whole entry, looked up): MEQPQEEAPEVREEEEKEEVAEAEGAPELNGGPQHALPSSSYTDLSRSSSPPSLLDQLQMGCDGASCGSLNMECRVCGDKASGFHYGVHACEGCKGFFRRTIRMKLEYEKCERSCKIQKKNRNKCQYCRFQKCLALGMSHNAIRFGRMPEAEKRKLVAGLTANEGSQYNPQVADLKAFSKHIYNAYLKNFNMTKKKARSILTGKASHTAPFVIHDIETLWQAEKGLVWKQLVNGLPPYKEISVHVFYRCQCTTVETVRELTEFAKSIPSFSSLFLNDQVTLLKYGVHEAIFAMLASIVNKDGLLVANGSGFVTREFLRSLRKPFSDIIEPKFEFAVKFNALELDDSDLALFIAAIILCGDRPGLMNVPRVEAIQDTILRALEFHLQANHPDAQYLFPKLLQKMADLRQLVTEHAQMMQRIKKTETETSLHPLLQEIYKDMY
Sequence of Glucocorticoid receptor (Homo sapiens) (P04150 whole entry, looked up): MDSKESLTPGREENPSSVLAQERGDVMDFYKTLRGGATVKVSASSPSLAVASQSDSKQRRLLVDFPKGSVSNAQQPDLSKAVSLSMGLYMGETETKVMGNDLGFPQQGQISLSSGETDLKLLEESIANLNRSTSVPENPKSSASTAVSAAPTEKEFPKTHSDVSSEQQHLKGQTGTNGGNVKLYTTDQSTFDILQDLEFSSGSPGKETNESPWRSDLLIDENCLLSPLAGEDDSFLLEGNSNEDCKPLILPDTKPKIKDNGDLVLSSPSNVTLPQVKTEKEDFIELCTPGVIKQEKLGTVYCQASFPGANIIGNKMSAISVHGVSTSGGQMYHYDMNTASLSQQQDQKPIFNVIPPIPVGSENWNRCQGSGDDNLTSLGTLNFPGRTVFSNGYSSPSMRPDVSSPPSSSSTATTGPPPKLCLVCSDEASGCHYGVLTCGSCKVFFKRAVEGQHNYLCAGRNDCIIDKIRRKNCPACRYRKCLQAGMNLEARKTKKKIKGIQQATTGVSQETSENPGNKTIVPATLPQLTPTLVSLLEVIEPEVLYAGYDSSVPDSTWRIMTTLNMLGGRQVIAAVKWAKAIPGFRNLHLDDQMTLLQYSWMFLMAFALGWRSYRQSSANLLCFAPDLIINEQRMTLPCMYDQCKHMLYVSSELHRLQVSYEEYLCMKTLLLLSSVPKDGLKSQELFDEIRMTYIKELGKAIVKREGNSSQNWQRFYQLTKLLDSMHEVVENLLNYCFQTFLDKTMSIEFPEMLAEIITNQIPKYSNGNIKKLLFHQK

For `Nc1cccc([N+](=O)[O-])c1`, the result in test [1], in [3], in [4] and in test [6] was inactive. Further, the activation in test [2] was 0.474% (inactive); in [11], -4.7% (inactive). Besides, the max response in test [5] was -3.08%; in [7] it was -9.54%; in [8], 1.86% (inactive). Besides, in test [9], the activity change % (negative = inhibition) was -4.44% (inactive). In addition, the Potency entry in [10] was “inactive”.
For the compound `N#CC1(O)CCCCC1`, the compound was called inactive in [12], in [4], in test [15], in test [16] and in [17]. Besides, the activation is 0.0169% (inactive) in test [2], 0.526% (inactive) in test [11] and -2.59% (inactive) in [19]. Besides, the max response in [13] is 12%; in test [5], 4.69%; in test [7], -4.06%; in test [8] it was 2.71% (inactive). Moreover, the Potency result in test [14], in test [10] and in test [18] was “inactive” each time. For the same compound, in test [9], the activity change % (negative = inhibition) was -16% (inactive).
`CCC(C)(C)C`: the compound was called inactive in test [12], in [3], in [4], in test [15], in test [16] and in test [6]. Also, the activation in [2] was -3.95% (inactive); in [11], -0.874% (inactive). In addition, the figures for the max response in [5], in [7] and in test [8] were 7.52%, -12.5% and 11.7% (inactive), respectively. In addition, the activity change % (negative = inhibition) in [9] was -4.13% (inactive). The Potency entry in test [10] and in [18] was “inactive” each time.
In the case of `COC(=O)CCCC(=O)OC`, the call in test [12], in test [15], in [16], in test [6] and in test [17] was inactive. In addition, the activation in [2] was -5.32% (inactive); in [11], -1.04% (inactive); in [19] it was -0.14% (inactive). Besides, the max response in test [13] is 14.2%; in [5], -5.09%; in test [7] it was -9.56%. For the same compound, the Potency result in test [14] and in test [10] was “inactive” in each case. Also, the activity change % (negative = inhibition) in test [9] was -27% (inactive).
Consider `CCCCC/C=C/C=C/C=O`, for which the result in test [12], in test [4], in test [15], in test [16], in [6] and in test [17] was inactive. Moreover, the activation was -3.04% (inactive) and 0.369% (inactive) in test [2]; -11.3% (inactive) in test [11]; -1.4% (inactive) and -2.02% (inactive) in test [19]. The max response is 16.5% in [13]; -6.95% and 20% in test [5]; -1.35% and -13.3% in test [7]; 1.5% (inactive) and -3.35% (inactive) in [8]. Further, the activity change % (negative = inhibition) in test [9] was 6.77% (inactive) and -0.205% (inactive). Also, in test [10], the Potency entry is “inactive”. Also, the Potency in test [18] is 48.6 µM (active).
Take `CC(C)CCOC(=O)/C=C/c1ccccc1`: the compound was called inactive in [12], in [4], in test [15], in [16], in test [6] and in [17]. The activation in [2] is -0.0444% (inactive); in [11], 1.36% (inactive); in [19], -1.28% (inactive). The max response in test [13] was 17.3%; in [5], 7.69%; in test [7] it was 5.75%; in test [8], -10.7% (inactive). Moreover, in test [14], the Potency result was “inactive”. Further, the activity change % (negative = inhibition) in test [9] was -18.5% (inactive). The Potency in test [10] is 22.4 µM (active).
`Cc1ccc(C)c(O)c1`: the call in [12], in test [4], in test [15], in [16] and in [17] was inactive. Also, the results for the activation in [2] and in [11] were 4.8% (inactive) and 0.75% (inactive), respectively. For the same compound, the max response is 7.19% in test [13], 0.17% in [5], -5.88% in test [7] and 6.26% (inactive) in test [8]. The Potency result in test [14], in [10] and in test [18] was “inactive” in each case. Further, in [9], the activity change % (negative = inhibition) was 1.01% (inactive).
For `CCc1ccccc1O`, the call in test [12], in [3], in test [4], in test [15], in test [16] and in test [6] was inactive. Moreover, the call in test [17] was inactive. For the same compound, the activation in test [2] is 4.35% (inactive); in test [19], 0.236% (inactive). The max response was -32.1% in test [13], -12.3% in test [5], -5.98% in test [7] and 5.77% (inactive) in test [8]. Also, the Potency entry in test [14] and in test [10] was “inactive” each time.
